Laboratory results taken from the supplement of paper PMC10849652.
The full data set covers some 8,800 targets. This sample favours those with a hit. About 0.5% of all pairs of compound and target were hits.

The targets below were run with Cc1sc2c(c1C)C(c1ccc(Cl)cc1)=N[C@@H](CC(=O)OC(C)(C)C)c1nnc(C)n1-2 (assay: log2 fold change, soluble protein after heating vs DMSO (PISA); higher = thermal stabilisation; K562 lysate, 10 uM; active = over 0.2 and 3.5 SD of the protein, either way, in both replicates (recomputed)).
Procedure, shortened: (§1)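 Dounce homogenisation of K562 pellets in PBS pH 7.4 with 1 mM MgCl2 produced a crude extract, used at 1 mg/mL protein. Exposure to 10 μM compound lasted 30 min, and aliquots were then heated for 3 min across 48°C-58°C, pooled and brought to 0.5% NP-40 at 4°C. The supernatant after 21,000xg for 90 min was quantified by TMTpro 16plex LC-MS/MS with channel sums equalised. Duplicate values are given as log-two fold change in thermal stability relative to solvent controls.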

UniProt Q9NNW7, sequence (Q9NNW7 whole entry, looked up): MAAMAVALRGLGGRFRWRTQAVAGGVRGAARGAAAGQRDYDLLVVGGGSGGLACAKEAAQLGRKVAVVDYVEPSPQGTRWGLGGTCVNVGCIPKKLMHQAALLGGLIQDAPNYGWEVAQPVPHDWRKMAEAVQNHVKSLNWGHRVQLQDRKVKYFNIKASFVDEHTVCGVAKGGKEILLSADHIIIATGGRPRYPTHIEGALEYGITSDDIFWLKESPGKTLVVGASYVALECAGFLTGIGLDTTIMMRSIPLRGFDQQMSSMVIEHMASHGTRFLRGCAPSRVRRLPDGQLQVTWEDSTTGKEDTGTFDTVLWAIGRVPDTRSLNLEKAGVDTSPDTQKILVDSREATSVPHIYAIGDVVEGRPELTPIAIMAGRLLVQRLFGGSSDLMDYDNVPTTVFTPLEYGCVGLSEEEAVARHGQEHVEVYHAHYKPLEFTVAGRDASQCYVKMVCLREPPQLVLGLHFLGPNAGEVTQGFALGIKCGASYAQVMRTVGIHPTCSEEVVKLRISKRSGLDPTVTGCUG
UniProt Q9UKI8, sequence (Q9UKI8 whole entry, looked up): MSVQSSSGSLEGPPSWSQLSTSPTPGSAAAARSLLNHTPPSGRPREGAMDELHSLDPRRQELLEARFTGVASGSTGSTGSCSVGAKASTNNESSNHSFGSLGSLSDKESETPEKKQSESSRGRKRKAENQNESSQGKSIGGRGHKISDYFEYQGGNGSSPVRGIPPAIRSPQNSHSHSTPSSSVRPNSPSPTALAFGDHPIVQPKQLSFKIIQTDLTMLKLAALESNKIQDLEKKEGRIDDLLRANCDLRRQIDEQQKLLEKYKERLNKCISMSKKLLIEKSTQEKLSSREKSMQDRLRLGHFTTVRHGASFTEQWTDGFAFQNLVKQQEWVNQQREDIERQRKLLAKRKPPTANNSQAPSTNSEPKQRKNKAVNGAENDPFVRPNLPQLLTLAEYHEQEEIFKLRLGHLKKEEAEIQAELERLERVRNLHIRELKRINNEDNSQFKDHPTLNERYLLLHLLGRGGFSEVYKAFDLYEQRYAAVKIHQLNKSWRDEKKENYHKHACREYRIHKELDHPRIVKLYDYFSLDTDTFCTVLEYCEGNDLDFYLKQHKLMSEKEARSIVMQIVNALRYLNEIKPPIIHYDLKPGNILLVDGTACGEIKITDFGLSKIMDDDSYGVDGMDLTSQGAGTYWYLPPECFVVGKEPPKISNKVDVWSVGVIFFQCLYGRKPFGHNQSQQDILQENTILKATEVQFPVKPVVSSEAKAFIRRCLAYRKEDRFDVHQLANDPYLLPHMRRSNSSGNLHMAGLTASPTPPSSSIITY
UniProt Q9BZL1, sequence (Q9BZL1 whole entry, looked up): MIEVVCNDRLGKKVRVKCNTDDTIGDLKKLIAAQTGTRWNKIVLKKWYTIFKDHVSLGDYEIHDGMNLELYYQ
UniProt Q6IPR3, sequence (Q6IPR3 whole entry, looked up): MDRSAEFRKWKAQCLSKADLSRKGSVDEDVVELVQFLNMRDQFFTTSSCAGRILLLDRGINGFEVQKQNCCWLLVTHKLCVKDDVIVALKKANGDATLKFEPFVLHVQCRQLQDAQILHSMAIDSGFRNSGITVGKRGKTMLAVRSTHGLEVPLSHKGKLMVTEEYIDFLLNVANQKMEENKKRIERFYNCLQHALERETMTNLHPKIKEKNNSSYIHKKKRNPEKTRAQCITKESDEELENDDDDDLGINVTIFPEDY
UniProt Q96Q05, sequence (Q96Q05 whole entry, looked up): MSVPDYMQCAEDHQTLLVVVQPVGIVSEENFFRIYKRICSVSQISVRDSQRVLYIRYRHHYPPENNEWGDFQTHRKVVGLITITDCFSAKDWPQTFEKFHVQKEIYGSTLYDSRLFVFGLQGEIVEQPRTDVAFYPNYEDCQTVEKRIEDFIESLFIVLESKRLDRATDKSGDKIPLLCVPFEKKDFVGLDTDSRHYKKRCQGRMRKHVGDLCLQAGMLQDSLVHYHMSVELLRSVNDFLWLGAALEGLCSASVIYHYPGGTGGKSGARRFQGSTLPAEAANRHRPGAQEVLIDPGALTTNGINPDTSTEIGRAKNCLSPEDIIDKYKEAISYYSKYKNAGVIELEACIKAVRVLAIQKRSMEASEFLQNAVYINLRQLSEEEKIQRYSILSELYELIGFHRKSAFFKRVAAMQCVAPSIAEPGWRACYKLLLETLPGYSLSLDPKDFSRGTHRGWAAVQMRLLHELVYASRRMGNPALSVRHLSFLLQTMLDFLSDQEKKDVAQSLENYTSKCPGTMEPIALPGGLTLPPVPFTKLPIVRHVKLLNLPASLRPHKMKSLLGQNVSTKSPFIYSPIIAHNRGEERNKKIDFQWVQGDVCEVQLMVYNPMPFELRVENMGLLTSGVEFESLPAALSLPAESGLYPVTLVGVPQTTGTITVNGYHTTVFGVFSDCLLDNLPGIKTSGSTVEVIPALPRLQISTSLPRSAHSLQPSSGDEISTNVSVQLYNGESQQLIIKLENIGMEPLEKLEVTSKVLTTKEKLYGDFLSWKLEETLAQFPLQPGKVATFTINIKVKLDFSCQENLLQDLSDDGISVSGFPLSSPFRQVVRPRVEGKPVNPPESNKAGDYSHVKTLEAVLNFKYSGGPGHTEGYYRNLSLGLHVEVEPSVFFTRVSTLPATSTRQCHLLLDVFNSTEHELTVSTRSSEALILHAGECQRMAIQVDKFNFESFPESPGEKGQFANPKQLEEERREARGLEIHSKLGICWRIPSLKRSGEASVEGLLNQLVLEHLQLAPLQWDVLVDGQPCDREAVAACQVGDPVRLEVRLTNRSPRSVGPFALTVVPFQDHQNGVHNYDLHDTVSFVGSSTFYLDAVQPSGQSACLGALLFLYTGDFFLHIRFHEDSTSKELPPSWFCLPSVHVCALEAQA
UniProt Q12800, sequence (Q12800 whole entry, looked up): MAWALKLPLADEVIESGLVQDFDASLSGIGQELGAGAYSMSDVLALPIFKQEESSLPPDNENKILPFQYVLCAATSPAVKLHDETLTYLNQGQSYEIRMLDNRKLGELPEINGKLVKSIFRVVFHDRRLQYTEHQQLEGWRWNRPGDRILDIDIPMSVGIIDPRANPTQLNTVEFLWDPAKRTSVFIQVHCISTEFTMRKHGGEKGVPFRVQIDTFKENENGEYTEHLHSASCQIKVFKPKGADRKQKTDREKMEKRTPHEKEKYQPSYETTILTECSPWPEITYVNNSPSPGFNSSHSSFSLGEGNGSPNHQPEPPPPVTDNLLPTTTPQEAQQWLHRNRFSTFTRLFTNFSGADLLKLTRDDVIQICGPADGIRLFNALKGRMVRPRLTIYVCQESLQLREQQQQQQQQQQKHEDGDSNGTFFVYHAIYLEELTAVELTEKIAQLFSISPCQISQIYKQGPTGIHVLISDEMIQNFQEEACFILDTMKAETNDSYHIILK
UniProt Q8WVT3, sequence (Q8WVT3 whole entry, looked up): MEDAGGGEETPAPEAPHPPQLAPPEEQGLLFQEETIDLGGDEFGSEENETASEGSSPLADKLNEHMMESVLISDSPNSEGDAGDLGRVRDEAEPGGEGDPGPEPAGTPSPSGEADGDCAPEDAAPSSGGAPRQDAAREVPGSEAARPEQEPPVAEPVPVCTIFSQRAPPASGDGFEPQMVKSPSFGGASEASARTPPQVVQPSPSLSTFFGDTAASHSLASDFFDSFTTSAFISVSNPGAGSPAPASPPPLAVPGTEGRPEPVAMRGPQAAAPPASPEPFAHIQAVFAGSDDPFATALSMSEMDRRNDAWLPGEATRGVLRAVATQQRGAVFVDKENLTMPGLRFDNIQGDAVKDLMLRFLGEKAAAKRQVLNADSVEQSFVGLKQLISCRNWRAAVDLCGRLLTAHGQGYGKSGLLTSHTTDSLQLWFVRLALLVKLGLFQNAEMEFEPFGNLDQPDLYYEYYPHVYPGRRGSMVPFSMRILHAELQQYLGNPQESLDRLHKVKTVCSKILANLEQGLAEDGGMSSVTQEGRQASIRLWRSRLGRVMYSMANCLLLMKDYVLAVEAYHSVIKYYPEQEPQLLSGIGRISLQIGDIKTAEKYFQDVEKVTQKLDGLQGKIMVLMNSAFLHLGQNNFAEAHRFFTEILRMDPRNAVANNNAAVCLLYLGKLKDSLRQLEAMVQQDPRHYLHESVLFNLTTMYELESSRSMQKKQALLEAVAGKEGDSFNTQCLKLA
UniProt O95857, sequence (O95857 whole entry, looked up): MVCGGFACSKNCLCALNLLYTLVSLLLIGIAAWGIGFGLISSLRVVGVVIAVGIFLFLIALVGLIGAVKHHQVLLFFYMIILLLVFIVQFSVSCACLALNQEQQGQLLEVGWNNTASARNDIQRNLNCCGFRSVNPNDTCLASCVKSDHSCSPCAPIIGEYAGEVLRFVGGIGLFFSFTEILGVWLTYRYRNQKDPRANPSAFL
UniProt Q96DX7, sequence (Q96DX7 whole entry, looked up): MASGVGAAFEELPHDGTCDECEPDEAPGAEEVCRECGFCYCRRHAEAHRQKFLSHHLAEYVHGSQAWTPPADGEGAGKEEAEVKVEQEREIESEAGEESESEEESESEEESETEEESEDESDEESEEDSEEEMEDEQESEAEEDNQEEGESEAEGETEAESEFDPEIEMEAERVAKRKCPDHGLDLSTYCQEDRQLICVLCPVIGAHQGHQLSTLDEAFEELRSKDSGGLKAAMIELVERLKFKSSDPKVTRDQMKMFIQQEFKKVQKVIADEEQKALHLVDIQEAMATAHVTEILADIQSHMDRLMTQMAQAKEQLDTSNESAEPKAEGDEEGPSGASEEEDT
UniProt Q5JUR7, sequence (Q5JUR7 whole entry, looked up): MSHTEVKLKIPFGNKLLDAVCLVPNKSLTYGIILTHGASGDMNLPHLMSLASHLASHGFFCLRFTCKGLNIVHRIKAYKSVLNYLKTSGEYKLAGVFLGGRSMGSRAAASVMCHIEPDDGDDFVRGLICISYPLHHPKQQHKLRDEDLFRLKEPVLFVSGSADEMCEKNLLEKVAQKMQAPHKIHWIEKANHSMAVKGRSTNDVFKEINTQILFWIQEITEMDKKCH
UniProt O14933, sequence (O14933 whole entry, looked up): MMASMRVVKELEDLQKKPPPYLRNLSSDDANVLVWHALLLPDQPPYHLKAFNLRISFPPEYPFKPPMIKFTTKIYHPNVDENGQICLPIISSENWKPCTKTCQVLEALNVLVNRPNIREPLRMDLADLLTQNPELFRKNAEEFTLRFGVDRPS

Target | log2 fold change
TBL3 (UniProt Q12788) | -0.014 (inactive)
TRMT10A (UniProt Q8TBZ6) | 0.016 (inactive)
TLK1 isoform 2 (UniProt Q9UKI8) | -0.025 (inactive)
TRAPPC9 isoform 2 (UniProt Q96Q05) | 0.055 (inactive)
TUBB1 (UniProt Q9H4B7) | 0.063 (inactive)
TYW3 (UniProt Q6IPR3) | -0.029 (inactive)
TNIK isoform 4 (UniProt Q9UKE5) | -0.032 (inactive)
TCF12 isoform 3 (UniProt Q99081) | -0.048 (inactive)
TUBB6 (UniProt Q9BUF5) | 0.017 (inactive)
TFCP2 (UniProt Q12800) | -0.013 (inactive)
TRIM11 (UniProt Q96F44) | -0.011 (inactive)
TROAP (UniProt Q12815) | 0.057 (inactive)
UBR4 (UniProt Q5T4S7) | 0.012 (inactive)
TEX30 (UniProt Q5JUR7) | -0.1 (inactive)
TRAPPC12 (UniProt Q8WVT3) | 0.003 (inactive)
TESC (UniProt Q96BS2) | 0.004 (inactive)
TMEM87A (UniProt Q8NBN3) | -0.011 (inactive)
TBK1 (UniProt Q9UHD2) | -0.003 (inactive)

Target | log2 fold change
TRIM25 (UniProt Q14258) | 0.013 (inactive)
UBL5 (UniProt Q9BZL1) | 0.005 (inactive)
TSPAN13 (UniProt O95857) | 0.187 (inactive)
TTK (UniProt P33981) | 0.02 (inactive)
TIAL1 isoform 2 (UniProt Q01085) | 0.031 (inactive)
TGFBRAP1 (UniProt Q8WUH2) | 0.05 (inactive)
UBE2L6 (UniProt O14933) | 0.032 (inactive)
TRIM44 (UniProt Q96DX7) | -0.031 (inactive)
THAP9 (UniProt Q9H5L6) | -0.194 (inactive)
TXNRD2 (UniProt Q9NNW7) | -0.042 (inactive)
TMOD1 (UniProt P28289) | 0.017 (inactive)
TBCE (UniProt Q15813) | 0.008 (inactive)
TOR3A (UniProt Q9H497) | 0.018 (inactive)
TPD52L2 isoform 7 (UniProt O43399) | 0.024 (inactive)
TJP1 (UniProt G3V1L9) | 0.009 (inactive)
TMEM164 (UniProt Q5U3C3) | -0.217 (inactive)
TUBA3C (UniProt P0DPH7) | -0.017 (inactive)

These targets were tested with c1ccc([C@@H]2C[C@H]2NC2CCNCC2)cc1 in the same assay as above.
Procedure, shortened: as §1

Target | log2 fold change
TBL3 (UniProt Q12788) | 0.014 (inactive)
TRMT10A (UniProt Q8TBZ6) | -0.029 (inactive)
TLK1 isoform 2 (UniProt Q9UKI8) | -0.072 (inactive)
TRAPPC9 isoform 2 (UniProt Q96Q05) | -0.042 (inactive)
TUBB1 (UniProt Q9H4B7) | 0.087 (inactive)
TYW3 (UniProt Q6IPR3) | -0.067 (inactive)
TNIK isoform 4 (UniProt Q9UKE5) | -0.076 (inactive)
TCF12 isoform 3 (UniProt Q99081) | -0.046 (inactive)
TUBB6 (UniProt Q9BUF5) | 0.027 (inactive)
TFCP2 (UniProt Q12800) | -0.103 (inactive)
TFAP4 (UniProt Q01664) | 0.081 (inactive)
TRIM11 (UniProt Q96F44) | -0.001 (inactive)
TROAP (UniProt Q12815) | 0.096 (inactive)
UBR4 (UniProt Q5T4S7) | -0.003 (inactive)
TEX30 (UniProt Q5JUR7) | -0.038 (inactive)
TRAPPC12 (UniProt Q8WVT3) | 0.015 (inactive)
TTLL12 (UniProt V9GY16) | -0.065 (inactive)
TESC (UniProt Q96BS2) | 0.016 (inactive)
TMEM87A (UniProt Q8NBN3) | -0.128 (inactive)
TBK1 (UniProt Q9UHD2) | -0.023 (inactive)

Target | log2 fold change
TRIM25 (UniProt Q14258) | 0.044 (inactive)
UBL5 (UniProt Q9BZL1) | -0.167 (inactive)
TSPAN13 (UniProt O95857) | -0.131 (inactive)
TTK (UniProt P33981) | 0.003 (inactive)
TIAL1 isoform 2 (UniProt Q01085) | -0.021 (inactive)
TGFBRAP1 (UniProt Q8WUH2) | -0.014 (inactive)
UBE2L6 (UniProt O14933) | 0.008 (inactive)
TUBB4A (UniProt M0QYM7) | -0.074 (inactive)
TRIM44 (UniProt Q96DX7) | 0.083 (inactive)
THAP9 (UniProt Q9H5L6) | -0.284 (inactive)
TXNRD2 (UniProt Q9NNW7) | 0.006 (inactive)
TMOD1 (UniProt P28289) | 0.002 (inactive)
TBCE (UniProt Q15813) | 0.015 (inactive)
TOR3A (UniProt Q9H497) | -0.008 (inactive)
TPD52L2 isoform 7 (UniProt O43399) | -0.058 (inactive)
TJP1 (UniProt G3V1L9) | -0.007 (inactive)
TFPI (UniProt P10646) | 0.269 (inactive)
TMEM164 (UniProt Q5U3C3) | -0.543 (inactive)
TUBA3C (UniProt P0DPH7) | -0.074 (inactive)
